Experimental data reported in PubChem BioAssay (NCATS).
Results filed as inconclusive are left out. A call without a number means that no potency is given here. Calls of active or inactive are those of the source. Calls follow the shape of the dose curve; as a rule, active = well fitted curve in the direction sought with a large enough effect; inconclusive = small, poorly fitted or top-dose-only effect, or another doubt; inactive = no such curve, though single readings can be large; an effect the other way counts as inactive or inconclusive.

Tests used:
[1] = biological target: Aldehyde dehydrogenase, mitochondrial (Homo sapiens) (UniProt P05091); assay: qHTS for Inhibitors of the Aldehyde Dehydrogenase Family (ALDH2) Primary screen (AID 2061308); conditions: ALDH2 enzyme inhibition qHTS, 1536-well; series mostly up to 56 µM; also: nearly all actives have a fitted effect of over 55% in size
[2] = biological target: Retinaldehyde dehydrogenase 3 (Homo sapiens) (UniProt P47895); assay: qHTS for Inhibitors of the Aldehyde Dehydrogenase Family (ALDH1A3) Primary screen (AID 2061315); conditions: ALDH inhibition qHTS; series mostly up to 56 µM

SMILES | Potency [1] | Potency [2]
CN(C)C(=O)c1cccc(-c2csc(N3CCC(C(N)=O)CC3)n2)c1 | inactive | inactive
N#CN1CCC(NS(=O)(=O)c2ccc(F)cc2)C1 (stereo not drawn) | inactive | inactive
COc1ccccc1C1=Nn2c(nnc2-c2cccc(OC)c2OC)SC1 | inactive | inactive
O=C(NCCCc1cnc[nH]1)NCCCN(Cc1ccc(Cl)c(Cl)c1)c1ccc(Br)cn1 | inactive | inactive
O=C(/C=C/n1cnc(-c2cc(C(F)(F)F)cc(C(F)(F)F)c2)n1)NNc1cnccn1 | inactive | inactive
O=c1c2ccccc2nc2sc(Nc3cccc(Cl)c3)nn12 | inactive | inactive
CCCn1c(-c2ccc(F)cc2)nc2c(N(C)CCN(C)C)nc(C)nc21 | inactive | inactive
CCN(CC)C(=O)c1cc(S(=O)(=O)Cc2ccccc2)c(N2CCC(c3ccccc3)CC2)cc1N(CC)CCN(C)C | inactive | inactive
COc1ccc(OC)c(C2=Nn3c(nnc3-c3cccc(OC)c3OC)SC2)c1 | inactive | inactive
COc1ccc2oc(NC3=NC(c4[nH]ncc4Cl)C4=C(CCCC4=O)N3)nc2c1 (stereo not drawn) | inactive | inactive
CC(C)c1ccccc1-c1ncc(F)c(NCc2ccc(-c3cccnc3)s2)n1 | inactive | inactive
Nc1ccc(S(=O)(=O)N2CCN(S(=O)(=O)c3ccc4c(c3)OCCO4)CC2)cc1 | inactive | inactive
Cc1cc2c(s1)c1cnn(Cc3cccc(C)c3F)c(=O)c1n2C | inactive | inactive
Cc1ccc(S(=O)(=O)Nc2cc(Cl)cc(C(=O)Nc3nc(-c4ccccc4)cs3)c2)cc1 | inactive | inactive
Cc1cc2c(s1)c1cnn(Cc3ccc(F)c(C)c3)c(=O)c1n2C | inactive | inactive
O=c1c2ccccc2nc(-c2ccccc2O)n1Cc1ccccc1 | inactive | inactive
O=S(=O)(Nc1cccc2ccccc12)c1ccc(NCc2ccc(Br)cc2O)cc1 | inactive | inactive
CSc1ccccc1-c1ncc(C)c(NCc2ccc(-c3cccnc3)cc2)n1 | inactive | inactive
COc1ccccc1-c1csc2ncnc(Sc3nnnn3C)c12 | inactive | inactive
CCOC(=O)C1CCN(C(=O)C(C)(C)NC(=O)Nc2ccc(F)c(F)c2)CC1 | inactive | inactive

SMILES | Potency [1] | Potency [2]
O=C1CCCC2=C1C(c1[nH]ncc1Cl)N=C(Nc1nc3cc(Cl)ccc3o1)N2 (stereo not drawn) | inactive | inactive
COc1cc(Nc2nc(-c3ccncc3)nc3ccccc23)ccc1NS(C)(=O)=O | inactive | inactive
COc1cccc(CNc2ccc(S(=O)(=O)Nc3ccc(N4CCNCC4)cc3)cc2)c1O | inactive | inactive
Cc1cc(C)c(S(=O)(=O)Nc2cccc3cccnc23)c(C)c1 | inactive | inactive
COc1ccc(C2c3c(n(Cc4ccccc4)cnc3=N)Oc3ccc4ccccc4c32)cc1OC (stereo not drawn) | inactive | inactive
CN(Cc1cncn1C)c1ncnc2ccc(-c3ccc4c(c3)OCO4)cc12 | inactive | inactive
Cn1nnnc1Sc1ncnc2scc(-c3cccc([N+](=O)[O-])c3)c12 | inactive | inactive
Nc1nc(N)c2c(OCC3CCN(Cc4ccccc4F)CC3)cccc2n1 | inactive | inactive
COC(=O)c1ccc(Nc2nc(-c3ccncc3)nc3ccccc23)cc1OC | inactive | inactive
CCOc1ccc(CCNC(=O)c2cc3sccc3n2Cc2cccc(C)c2)cc1OCC | inactive | inactive
Cc1ccc(-n2c(=O)ccc(=O)n2CC(=O)NCCc2ccccc2)cc1 | inactive | inactive
O=C1CCCC2=C1C(c1cccnc1)N=C(Nc1nc3ccccc3o1)N2 (stereo not drawn) | inactive | inactive
CC1=C(C(=O)Nc2ccc(C)cc2)C(c2ccccc2Br)N=C(Nc2nc3ccccc3o2)N1 (stereo not drawn) | inactive | inactive
COc1cccc(-c2nnc3n2N=C(c2c(OC)cccc2OC)CS3)c1 | inactive | inactive
CCCc1c(C(C)C)nc(C(C)C)c([C@@H](C)O)c1-c1ccc(F)cc1O | inactive | inactive
Cc1noc(C)c1-c1ccc2ncnc(NCc3cccc(F)c3)c2c1 | inactive | inactive
C[C@@H](N)C(=O)Nc1cccc(-c2nn3c(=O)cc(N4CCNCC4)nc3s2)c1 | inactive | inactive
O=C(c1ccc2c(c1)ncn2-c1ccccc1)N1CCCCC1 | inactive | inactive
Cc1ccc(C[C@H](C(=O)O)N2C(=O)c3ccc(C(=O)O)cc3C2=O)c(C)c1 | inactive | inactive
